Our source for the composite z-score and z-score values is PubChem BioAssay.

The source made the active and inactive calls.

For test [1], the system named is Plasmodium falciparum Sir2 (PF13_0152, Sir2A). Put plainly: Plasmodium falciparum Sir2A binding compounds – biochemical, small-molecule microarray, 635 nm fluorescence, primary screen (AID 1098).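 Also: score merges spot fluorescence intensity with its signal-to-noise ratio.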 The settings on record: fluorescence 635 nm, higher = more signal.
Test [2] in a line: probe aDKK1 binding to arrayed compounds – biochemical, biotinylated probe, 635/667 nm fluorescence, primary screen (AID 1099).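 Also: score merges 667nm spot fluorescence with signal to noise across triplicate slides.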 The settings on record: small-molecule microarray, higher = more signal.
Test [3] in a line: probe aCHRDL2 binding to arrayed compounds – biochemical, biotinylated probe, 635/667 nm fluorescence, primary screen (AID 1100). Conditions: small-molecule microarray, higher = more signal.
Test [4] can be described thus: change in splice reporter luminescence, either direction, cell-based, HEK293, spliceosome inhibition project, primary screen (AID 1101).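 Also: HEK293 cells carrying a splicing-competent luciferase reporter gene; test concentration not given here.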 The settings on record: HEK293 splicing luciferase reporter, 24 h, higher = more signal, called active from +8 up or from −8 down. On the technique in general: Reporter assays use an easily measured gene product as a stand-in for the process of interest.

For test [5], the target named is Fibroblast growth factor 10 (Homo sapiens) (UniProt O15520). The test is described as follows: compounds binding fibroblast growth factor 10 – biochemical, small-molecule microarray, 635 nm fluorescence, primary screen (AID 1102). Conditions: FGF10 binding, fluorescence 635 nm, higher = more signal.
Chain of Fibroblast growth factor 10 (Homo sapiens) (O15520 whole entry, looked up): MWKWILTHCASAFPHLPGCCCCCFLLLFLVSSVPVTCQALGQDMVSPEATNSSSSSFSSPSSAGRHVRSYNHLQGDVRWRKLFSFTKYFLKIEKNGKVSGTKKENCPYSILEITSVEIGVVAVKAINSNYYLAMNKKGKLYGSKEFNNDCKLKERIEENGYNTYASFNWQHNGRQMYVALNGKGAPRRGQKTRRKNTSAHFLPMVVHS
Test [6] relates to glycogen synthase kinase-3 (GSK3A per assay name; protocol says GSK3B). Put plainly: compounds binding glycogen synthase kinase-3 – biochemical, small-molecule microarray, 635 nm fluorescence, GSK3A, primary screen (AID 1103). Also: the record names both GSK3A and GSK3B. The settings on record: fluorescence 635 nm, higher = more signal.
The target of test [7] is Epidermal growth factor receptor (Homo sapiens) (UniProt P00533). The test is described as follows: compounds binding epidermal growth factor receptor – biochemical, small-molecule microarray, 635 nm fluorescence, primary screen (AID 1104).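 Also: score merges 667 nm emission intensity with spot signal to noise over triplicate slides.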 Conditions: EGFR binding, higher = more signal.
Chain of Epidermal growth factor receptor (Homo sapiens) (P00533 whole entry, looked up): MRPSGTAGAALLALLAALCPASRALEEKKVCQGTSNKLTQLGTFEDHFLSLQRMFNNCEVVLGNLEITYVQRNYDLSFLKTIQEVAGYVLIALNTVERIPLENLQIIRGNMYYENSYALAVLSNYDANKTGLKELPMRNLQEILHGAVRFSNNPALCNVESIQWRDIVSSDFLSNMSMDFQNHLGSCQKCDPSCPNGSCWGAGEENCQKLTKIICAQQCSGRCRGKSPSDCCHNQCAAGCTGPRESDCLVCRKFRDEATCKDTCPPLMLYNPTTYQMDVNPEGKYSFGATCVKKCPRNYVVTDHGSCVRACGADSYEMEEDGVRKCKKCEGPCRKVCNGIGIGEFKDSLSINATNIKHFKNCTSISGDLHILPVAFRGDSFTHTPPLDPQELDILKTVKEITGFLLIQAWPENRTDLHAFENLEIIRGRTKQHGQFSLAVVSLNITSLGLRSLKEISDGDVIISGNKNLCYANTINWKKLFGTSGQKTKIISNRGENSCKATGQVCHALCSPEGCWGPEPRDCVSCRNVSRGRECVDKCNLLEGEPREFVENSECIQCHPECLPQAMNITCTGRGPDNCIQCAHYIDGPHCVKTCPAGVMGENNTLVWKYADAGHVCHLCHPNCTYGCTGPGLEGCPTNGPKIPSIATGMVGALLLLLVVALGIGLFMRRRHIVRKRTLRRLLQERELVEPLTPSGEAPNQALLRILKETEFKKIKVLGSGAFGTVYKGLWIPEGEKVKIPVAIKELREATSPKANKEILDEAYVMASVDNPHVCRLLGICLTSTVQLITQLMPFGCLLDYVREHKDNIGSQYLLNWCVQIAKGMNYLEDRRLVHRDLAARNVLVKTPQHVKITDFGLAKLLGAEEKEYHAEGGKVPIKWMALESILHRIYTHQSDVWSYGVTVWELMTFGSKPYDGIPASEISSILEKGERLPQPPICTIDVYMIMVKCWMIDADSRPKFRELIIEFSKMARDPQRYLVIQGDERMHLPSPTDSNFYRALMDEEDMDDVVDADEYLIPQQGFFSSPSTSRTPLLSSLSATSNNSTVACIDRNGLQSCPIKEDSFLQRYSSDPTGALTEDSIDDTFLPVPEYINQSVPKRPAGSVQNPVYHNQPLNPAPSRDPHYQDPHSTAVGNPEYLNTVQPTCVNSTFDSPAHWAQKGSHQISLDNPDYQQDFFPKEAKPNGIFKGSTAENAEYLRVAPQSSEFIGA
The target in test [8] is Follistatin-related protein 3 (Homo sapiens) (UniProt O95633). The test is described as follows: compounds binding follistatin-related protein 3 – biochemical, small-molecule microarray, 635 nm fluorescence, primary screen (AID 1105).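 Also: score merges emission near 667 nm and signal to noise per printed spot across three slides.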 The settings on record: FSTL3 binding, higher = more signal.
Chain of Follistatin-related protein 3 (Homo sapiens) (O95633 whole entry, looked up): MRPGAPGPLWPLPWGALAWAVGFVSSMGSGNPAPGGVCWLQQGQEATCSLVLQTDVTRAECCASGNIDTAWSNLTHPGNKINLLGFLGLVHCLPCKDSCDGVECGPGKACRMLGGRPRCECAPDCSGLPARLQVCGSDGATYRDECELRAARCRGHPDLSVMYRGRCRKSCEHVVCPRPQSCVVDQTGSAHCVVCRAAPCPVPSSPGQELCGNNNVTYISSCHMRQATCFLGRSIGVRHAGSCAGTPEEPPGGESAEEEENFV
For test [9], the target named is Dickkopf-related protein 1 (Homo sapiens) (UniProt O94907). The test is described as follows: small molecules binding DKK1 protein – biochemical, small-molecule microarray, 635 nm fluorescence scan, primary screen (AID 1106).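 Also: score merges emission near 667 nm with signal to noise over three replicate slides.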 The settings on record: higher = more signal.
Chain of Dickkopf-related protein 1 (Homo sapiens) (O94907 whole entry, looked up): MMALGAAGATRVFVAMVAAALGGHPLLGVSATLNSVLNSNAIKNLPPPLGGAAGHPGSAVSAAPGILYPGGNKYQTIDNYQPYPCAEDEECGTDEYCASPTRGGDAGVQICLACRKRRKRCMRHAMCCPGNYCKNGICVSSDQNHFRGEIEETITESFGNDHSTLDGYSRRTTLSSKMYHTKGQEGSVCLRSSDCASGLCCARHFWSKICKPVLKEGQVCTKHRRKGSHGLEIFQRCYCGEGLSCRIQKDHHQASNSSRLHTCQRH
Test [10] relates to Inhibin beta A chain (activin A). The test is described as follows: small molecules binding activin A – biochemical, small-molecule microarray, 635 nm fluorescence scan, primary screen (AID 1107).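 Also: mouse activin A protein probed at 4.33 µg/mL on printed slides; score merges bound-protein fluorescence near 667 nm with spot signal-to-noise.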 The settings on record: INHBA, higher = more signal.
Test [11] has as its system Human papillomavirus type 1a protein E7 (residues 44-93). The test is described as follows: small molecules binding HPV E7 44-93 – biochemical, small-molecule microarray, residues 44-93, 635 nm fluorescence, primary screen (AID 1108).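 Also: E7 fragment applied at 1 µg/mL in TBST for 1 h at 4 C; score combines spot fluorescence with its signal to noise ratio.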 The settings on record: fluorescence 635 nm, higher = more signal.
Test [12] can be described thus: hepatitis C replication reporter changes, two-sided – Huh7 cells, luciferase reporter, HCV replication inhibitor project, primary screen (AID 1109).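 Also: huh7 hepatoma cells harbouring a luciferase neomycin HCV replicon reporter; luciferase luminescence as measure of HCV replicon replication; test concentration not given here.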 The settings on record: Huh7 HCV replicon luciferase reporter, 48 h; higher = more signal.
In test [13] the target is Left-right determination factor 2 (Homo sapiens) (UniProt O00292). The test is described as follows: small molecules binding LEFTY2 protein – biochemical, small-molecule microarray, 635 nm fluorescence scan, primary screen (AID 1110). The settings on record: higher = more signal.
Chain of Left-right determination factor 2 (Homo sapiens) (O00292 whole entry, looked up): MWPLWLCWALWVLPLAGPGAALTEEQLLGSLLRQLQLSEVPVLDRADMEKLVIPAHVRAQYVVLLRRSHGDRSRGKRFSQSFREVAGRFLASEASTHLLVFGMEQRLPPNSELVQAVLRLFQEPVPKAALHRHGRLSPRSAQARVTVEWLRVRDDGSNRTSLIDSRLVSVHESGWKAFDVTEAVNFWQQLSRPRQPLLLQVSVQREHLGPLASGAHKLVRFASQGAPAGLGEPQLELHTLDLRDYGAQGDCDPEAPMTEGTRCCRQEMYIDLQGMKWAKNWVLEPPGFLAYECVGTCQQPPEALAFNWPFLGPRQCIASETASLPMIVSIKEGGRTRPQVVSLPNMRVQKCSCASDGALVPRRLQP
Test [14] addresses Calmodulin-1 (Homo sapiens) (UniProt P0DP23). The test is described as follows: small molecules binding calmodulin-1 with EGTA – biochemical, small-molecule microarray, Cy5-labelled CALM1, profiling panel (AID 1111).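 Also: labelled calmodulin applied in Tris saline Tween buffer holding calcium plus EGTA and DTT.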 Conditions: Cy5-CALM1 binding fluorescence, higher = more signal.
For test [15] the target is unchanged. Put plainly: small molecules binding Ca-loaded calmodulin-1 – biochemical, small-molecule microarray, Cy5-labelled CALM1, plus calcium, artefact control for SMM control-protein annotation, profiling panel (AID 1112).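 Also: score merges spot fluorescence with signal to noise from triplicate slides.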 The settings on record: Cy5-CALM1 binding fluorescence, higher = more signal.
Test [16] is described as follows: probe aWnt5a binding to arrayed compounds – biochemical, biotinylated probe, 635/667 nm fluorescence, primary screen (AID 1113).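 Also: score merges 667 nm fluorescence intensity with signal-to-noise per printed feature.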 Conditions: small-molecule microarray, higher = more signal.
Test [17] in a line: probe aShh binding to arrayed compounds – biochemical, biotinylated probe, 635/667 nm fluorescence, primary screen (AID 1114).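 Also: probe is biotin-labelled aShh protein from a stem cell growth factor screen; measures binding of labelled protein to compounds printed on the slide; score merges feature fluorescence at 667 nm with signal-to-noise.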 The settings on record: small-molecule microarray, higher = more signal.
Test [18] is described as follows: probe aNog binding to arrayed compounds – biochemical, biotinylated probe, 635/667 nm fluorescence, primary screen (AID 1115).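 Also: probe is biotinylated aNog protein used at 0.15 µg/mL for 1 h at 4 C; z-score combines 667 nm fluorescence of each spot with its signal to noise.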 Conditions: small-molecule microarray, higher = more signal.
Test [19] deals with Torsin-1A-interacting protein 1 (Homo sapiens) (UniProt Q5JTV8). Put plainly: compound microarray binding of lysate hLAP1 – cell lysate, small-molecule microarray, COS7 lysate, 635/667 nm fluorescence, primary screen (AID 1116). The settings on record: 635 nm fluorescence, higher = more signal.
Chain of Torsin-1A-interacting protein 1 (Homo sapiens) (Q5JTV8 whole entry, looked up): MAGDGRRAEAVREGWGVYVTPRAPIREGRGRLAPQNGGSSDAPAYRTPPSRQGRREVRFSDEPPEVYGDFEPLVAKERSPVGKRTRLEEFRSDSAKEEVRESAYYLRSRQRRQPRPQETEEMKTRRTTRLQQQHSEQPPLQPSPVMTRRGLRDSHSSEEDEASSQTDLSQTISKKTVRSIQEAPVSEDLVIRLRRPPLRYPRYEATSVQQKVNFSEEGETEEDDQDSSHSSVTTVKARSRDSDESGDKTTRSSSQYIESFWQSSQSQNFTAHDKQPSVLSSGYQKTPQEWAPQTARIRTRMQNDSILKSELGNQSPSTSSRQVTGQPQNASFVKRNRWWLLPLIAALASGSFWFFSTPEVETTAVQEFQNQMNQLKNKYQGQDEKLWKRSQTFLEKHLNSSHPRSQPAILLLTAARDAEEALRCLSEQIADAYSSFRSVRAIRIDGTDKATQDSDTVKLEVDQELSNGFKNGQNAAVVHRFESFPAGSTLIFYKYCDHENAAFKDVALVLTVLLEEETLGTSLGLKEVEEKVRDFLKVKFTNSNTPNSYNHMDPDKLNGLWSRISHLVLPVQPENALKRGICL
The target of test [20] is Alpha-bungarotoxin (Bungarus multicinctus) (UniProt P60615). The test is described as follows: compounds binding labelled alpha-BTX control protein – biochemical, small-molecule microarray, Alexa647 label, 635/667 nm fluorescence, artefact control for SMM control protein annotation, profiling panel (AID 1117). The settings on record: alpha-BTX-A647 binding fluorescence, higher = more signal.
Chain of Alpha-bungarotoxin (Bungarus multicinctus) (P60615 whole entry, looked up): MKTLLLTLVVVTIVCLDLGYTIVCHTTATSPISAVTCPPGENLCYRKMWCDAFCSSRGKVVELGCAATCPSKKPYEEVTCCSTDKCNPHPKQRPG

`CCOC(=O)C[C@H]1[C@H](OC(=O)c2ccccc2-c2ccccc2)[C@@H](NC(=O)CC(C)C)c2cc(OCCCO)ccc2N1C(=O)c1ccccc1`: the composite z-score in [1] was 0.461; in test [2] it was -0.28; in test [3] it was -0.56; in [5] it was 0.625; in test [6], 0.211; in test [7], 0.405. Besides, the composite z-score in [8] is 1.26; in [9], 0.523; in test [10], -0.105; in test [11], 0.0819; in test [13], 0.466; in test [14] it was -0.0923. Also, the composite z-score was -0.497 in test [15]; -0.124 in [16]; -0.289 in test [17]; -0.189 in test [18]; 0.222 in [19]; 0.23 in [20]. Moreover, the z-score is -0.739 (inactive) in [4] and -0.783 in [12].
As to `C[N+](C)(C)CCCC[C@@H]1NC(=O)[C@H]2C[C@@H](C(=O)O)[C@@H](c3ccc(O)cc3)N2C1=O`, the composite z-score in test [1] is 0.327; in test [2], -0.0349; in [3] it was 0.149; in test [5], 0.158; in test [6], 0.984; in test [7], -0.102. In addition, the composite z-score in [8] was 0.0506; in test [9], 0.971; in test [10], 0.832; in [11] it was 0.315; in test [13] it was 0.436; in test [14], -0.171. Besides, the composite z-score in test [15] was 0.11; in test [16], -0.147; in test [17], -0.375; in test [18], -0.14; in test [19], 1.74; in test [20], 0.343. In addition, the z-score in test [4] was -0.303 (inactive); in test [12], 3.08.
Regarding `COc1ccc([Si](C)(C)[C@H]2[C@H](CC(=O)N(CCO)Cc3ccccc3)O[C@@]3(C(=O)N(Cc4ccc(N5C(=O)c6cccc7cccc5c67)cc4)c4ccccc43)[C@@H]2C)cc1`, the composite z-score was 0.899 in test [1]; 0.0486 in [2]; 0.0598 in test [3]; 0.994 in test [5]; -0.461 in test [6]; 0.303 in test [7]. Besides, the composite z-score in test [8] was 0.614; in test [9], 0.541; in test [10] it was 0.803; in test [11] it was 1.28; in test [13], 0.544; in [14], 0.605. Further, the composite z-score in test [15] amounted to 0.103; in test [16], 0.0495; in test [17], 0.19; in [18] it was 0.945; in test [19] it was 0.869; in test [20] it was 0.753. Moreover, the z-score was -1.1 (inactive) in test [4] and -3.78 in test [12].
Take `COC(=O)[C@@]1(Cc2ccc(F)cc2)[C@H]2c3cc(C(=O)N4CCCC4)n(CCSCCO)c3C[C@H]2CN1C(=O)c1ccccc1`: the composite z-score in test [1] is 1.33; in [2] it was 1.02; in test [3] it was 1.22; in test [5] it was 0.26; in test [6], -0.273; in test [7], -0.707. The composite z-score is -0.803 in test [8]; -0.957 in test [9]; 1.06 in test [10]; 1.2 in [11]; -0.721 in test [13]; 1.34 in [14]. For the same compound, the composite z-score in test [15] stood at 0.318; in [16] it was 0.0914; in [17], 1.08; in [18], 1.56; in test [19] it was 0.403; in test [20] it was 0.566. Further, the z-score in test [4] was -2.25 (inactive); in test [12] it was -1.24.
As to `O=C1O[C@@H](c2ccccc2)[C@@H](c2ccccc2)N2[C@@H](c3ccccc3OCCO)[C@]3(C(=O)Nc4ccc(C#CC5(O)CCCCCC5)cc43)[C@@H](C(=O)N3CCCCCCC3)[C@H]12`, the composite z-score in [1] turned out to be 2.16; in test [2], 3.21; in test [3] it was 1.84; in test [5], 1.66; in [6] it was 1.45; in test [7] it was 2.09. For the same compound, the composite z-score is 1.77 in [8]; 2.68 in test [9]; 1.91 in [10]; 1.61 in test [11]; 1.87 in test [13]; 3.06 in test [14]. In addition, the composite z-score in test [15] amounted to 1.82; in test [16] it was 1.65; in test [17] it was 3.04; in [18], 3.8; in test [19] it was 5.6; in test [20], 4.54. In addition, the z-score was -1.3 (inactive) in [4] and -2.22 in [12].
